Assay [1] in a line: qHTS assay to test for compound auto fluorescence at 535 nm (green) in HEK293 cell free culture (AID 720682). In short, it runs like this: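 Fluorescein serves as the green reference fluorophore; each compound's intrinsic emission at 535 nm (excitation 485 nm) is reported as an equivalent amount of that dye, measured in serum-containing DMEM without cells.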
Assay [2] can be described thus: qHTS assay to test for compound auto fluorescence at 590 nm (red) in HEK293 cell free culture (AID 720683). The essentials: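 Red-channel autofluorescence of compounds in culture medium (DMEM, 10% FBS), no cells, measured at 540/590 nm. Rose Bengal sodium is the reference fluorophore for equivalence.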
Assay [3] in a line: qHTS assay to test for compound auto fluorescence at 590 nm (red) in HepG2 cell free culture (AID 720684). In short, it runs like this:
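Plate contents were MEM with 10% FBS plus test compound or DMSO, no cells. Fluorescence was recorded with 540 nm excitation and 590 nm emission.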

A short description of assay [4]: qHTS assay to test for compound auto fluorescence at 460 nm (blue) in HepG2 cell free culture (AID 720685). In short, it runs like this: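 Compound (23 nL) or DMSO pinned into cell-free MEM with 10% FBS; blue fluorescence read at 405/460 nm excitation/emission, expressed as auto-fluorescence equivalency to triamterene.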
Assay [5] can be described thus: qHTS assay to test for compound auto fluorescence at 535 nm (green) in HepG2 cell free culture (AID 720686).
Assay [6] is described as follows: qHTS assay to test for compound auto fluorescence at 460 nm (blue) in HepG2 cells (AID 720687). In short, it runs like this:
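Blue-channel autofluorescence (Ex/Em 405/460 nm, triamterene-equivalent) was measured after 1 hr compound exposure at 37 C, 5% CO2. Cells were HepG2, plated overnight at 37 C in MEM plus 10% FBS.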

Assay [7] has as its target Glucocorticoid receptor (Homo sapiens) (UniProt P04150). The experiment in a line: qHTS assay to identify small molecule agonists of the glucocorticoid receptor (GR) signaling pathway (AID 720691; active = well fitted activation curve with a large enough effect in the signal ratio in the repeat runs, not every such curve was filed as active; the % refers to the signal ratio). The essentials: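 Reporter read-out: fluorescence intensity following 2 h room-temperature LiveBLAzer B/G FRET substrate loading. Prior step: GR-bla HeLa cells held 4 h, then treated 18 h at 37 C.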

Assay [8] in a line: qHTS assay to identify small molecule antagonists of the glucocorticoid receptor (GR) signaling pathway - cell viability counter screen (AID 720693). Note: nearly all actives have a fitted effect of over 55% in size.
The nature of assay [9]: qHTS assay for identifying genotoxic compounds that show differential cytotoxicity against isogenic chicken DT40 cell lines with known DNA damage response pathways - wild type cell line (AID 743012). Note: nearly all actives have a fitted effect of over 60% in size. The essentials: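 Using parental DT40 (300 cells/well), compounds delivered in DMSO incubate 40 h at 37 C/5% CO2. CellTiter-Glo reagent then stands 30 min at room temperature, and luminescence gives cell viability.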

Assay [10] is described as follows: qHTS assay for identifying genotoxic compounds that show differential cytotoxicity against isogenic chicken DT40 cell lines with known DNA damage response pathways - Rev3 mutant cell line (AID 743014). Note: nearly all actives have a fitted effect of over 55% in size. Note: potency is the fitted concentration of half-maximal effect.
Assay [11] in a line: qHTS assay for identifying genotoxic compounds that show differential cytotoxicity against isogenic chicken DT40 cell lines with known DNA damage response pathways - Rad54/Ku70 mutant cell line (AID 743015). Note: nearly all actives have a fitted effect of over 60% in size.
Assay [12] can be described thus: qHTS assay to identify small molecule antagonists of the androgen receptor (AR) signaling pathway - cell viability counter screen (AID 743033; note: nearly all actives have a fitted effect of over 45% in size).
Assay [13] in a line: qHTS assay to identify small molecule antagonists of the androgen receptor (AR) signaling pathway using the MDA cell line - cell viability counter screen (AID 743041; note: nearly all actives have a fitted effect of over 45% in size). In short, it runs like this:
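R1881-driven MDA-kb2 AR-luc cells, 3,000/well, were dosed with library compounds for 16 h; cell health came from CellTiter-Fluor fluorescence in the reporter wells.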

Assay [14] in a line: qHTS assay to identify small molecule antagonists of the thyroid receptor (TR) signaling pathway - cell viability counter screen (AID 743064). Note: nearly all actives have a fitted effect of over 50% in size. The essentials: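 Fluorescence from CellTiter-Fluor, added after 23.5 h exposure at 37 °C, reported viability of GH3.TRE-Luc cells co-treated with compound and 1 nM T3. Measured in the same wells as the luciferase TR readout.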
Assay [15] can be described thus: qHTS assay to test for compound auto fluorescence at 460 nm (blue) in HEK293 cell free culture (AID 720681). The essentials:
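Blue fluorescence (Ex 405/Em 460 nm, triamterene-equivalent) was read immediately after pin transfer of compound or DMSO into medium (DMEM, 10% FBS) without cells.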

Assay [16] deals with Glucocorticoid receptor (Homo sapiens) (UniProt P04150). The experiment in a line: qHTS assay to identify small molecule antagonists of the glucocorticoid receptor (GR) signaling pathway (AID 720692; active = well fitted inhibition curve with a large enough effect in the signal ratio in the repeat runs, not every such curve was filed as active; the % refers to the signal ratio). The essentials: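 Dexamethasone (5 nM final) stimulated a stably integrated GRE-beta-lactamase reporter in HeLa cells during 18 h co-incubation with compounds; signal was quantified as fluorescence intensity of B/G FRET substrate after 2 h.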
Chain of Glucocorticoid receptor (Homo sapiens) (P04150 whole entry, looked up): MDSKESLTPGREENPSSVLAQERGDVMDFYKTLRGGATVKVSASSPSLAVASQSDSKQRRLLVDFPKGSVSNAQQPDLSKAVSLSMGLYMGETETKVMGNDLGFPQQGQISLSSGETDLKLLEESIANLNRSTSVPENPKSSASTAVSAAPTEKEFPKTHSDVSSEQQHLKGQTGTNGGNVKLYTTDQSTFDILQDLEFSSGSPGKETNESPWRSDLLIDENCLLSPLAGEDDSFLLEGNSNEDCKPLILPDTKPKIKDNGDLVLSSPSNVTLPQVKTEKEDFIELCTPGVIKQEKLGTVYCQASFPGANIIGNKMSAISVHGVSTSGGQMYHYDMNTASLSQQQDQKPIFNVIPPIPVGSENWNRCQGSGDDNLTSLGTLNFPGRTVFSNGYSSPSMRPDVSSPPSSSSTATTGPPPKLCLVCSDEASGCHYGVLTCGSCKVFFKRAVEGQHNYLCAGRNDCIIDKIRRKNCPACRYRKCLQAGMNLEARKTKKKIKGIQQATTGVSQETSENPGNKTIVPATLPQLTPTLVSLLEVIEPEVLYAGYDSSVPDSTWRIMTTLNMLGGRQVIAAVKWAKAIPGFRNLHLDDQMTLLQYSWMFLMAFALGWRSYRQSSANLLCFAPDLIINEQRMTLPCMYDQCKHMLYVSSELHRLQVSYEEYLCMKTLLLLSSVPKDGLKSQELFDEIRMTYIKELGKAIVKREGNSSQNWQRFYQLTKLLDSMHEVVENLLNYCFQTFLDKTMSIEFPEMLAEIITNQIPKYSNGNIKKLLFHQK

Assay [17] has as its target Androgen receptor (Homo sapiens) (UniProt P10275). The experiment in a line: qHTS assay to identify small molecule agonists of the androgen receptor (AR) signaling pathway (AID 743036; active = well fitted activation curve with a large enough effect in the signal ratio in the repeat runs, with a control signal flat, not every such curve was filed as active; the % refers to the signal ratio). In short, it runs like this:
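Fluorescence from a beta-lactamase FRET substrate served as read-out in AR-UAS-bla GripTite HEK293 cells. Cells were treated with DMSO-dissolved compounds for 16 h at 37C, then with LiveBLAzer B/G substrate for 2 h at room temperature.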

Assay [18] shares this target. Put plainly: qHTS assay to identify small molecule agonists of the androgen receptor (AR) signaling pathway using the MDA cell line (AID 743040; note: nearly all actives have a fitted effect of over 20% in size). The essentials: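 After a 5 h incubation at 37C and 0% CO2, MDA-kb2 reporter cells were dosed with compounds in DMSO and kept 16 h under the same conditions. Luciferase activity was then read as luminescence with ONE-Glo.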

For assay [19] the target is unchanged. The experiment in a line: qHTS assay to identify small molecule antagonists of the androgen receptor (AR) signaling pathway using the MDA cell line (AID 743042; note: nearly all actives have a fitted effect of over 55% in size). In short, it runs like this:
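Antagonist mode: compounds plus R1881 agonist added to MDA-kb2 AR-luc cells, incubated 16 h at 37C. Luciferase reporter luminescence quantified, with multiplexed CellTiter-Fluor readout for cell viability.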

SMILES strings stand for the structures. Values without a mark were called inactive. Results filed as inconclusive are left out. Activity calls are given as the source filed them. Unless noted, calls come from the whole dose curve; as a rule, active = well fitted curve in the direction sought with a large enough effect in the repeat runs; inconclusive = weak or mixed curves; inactive = no such curve, though single readings can be large; an effect the other way counts as inactive or inconclusive.

Chain of Androgen receptor (Homo sapiens) (P10275 whole entry, looked up): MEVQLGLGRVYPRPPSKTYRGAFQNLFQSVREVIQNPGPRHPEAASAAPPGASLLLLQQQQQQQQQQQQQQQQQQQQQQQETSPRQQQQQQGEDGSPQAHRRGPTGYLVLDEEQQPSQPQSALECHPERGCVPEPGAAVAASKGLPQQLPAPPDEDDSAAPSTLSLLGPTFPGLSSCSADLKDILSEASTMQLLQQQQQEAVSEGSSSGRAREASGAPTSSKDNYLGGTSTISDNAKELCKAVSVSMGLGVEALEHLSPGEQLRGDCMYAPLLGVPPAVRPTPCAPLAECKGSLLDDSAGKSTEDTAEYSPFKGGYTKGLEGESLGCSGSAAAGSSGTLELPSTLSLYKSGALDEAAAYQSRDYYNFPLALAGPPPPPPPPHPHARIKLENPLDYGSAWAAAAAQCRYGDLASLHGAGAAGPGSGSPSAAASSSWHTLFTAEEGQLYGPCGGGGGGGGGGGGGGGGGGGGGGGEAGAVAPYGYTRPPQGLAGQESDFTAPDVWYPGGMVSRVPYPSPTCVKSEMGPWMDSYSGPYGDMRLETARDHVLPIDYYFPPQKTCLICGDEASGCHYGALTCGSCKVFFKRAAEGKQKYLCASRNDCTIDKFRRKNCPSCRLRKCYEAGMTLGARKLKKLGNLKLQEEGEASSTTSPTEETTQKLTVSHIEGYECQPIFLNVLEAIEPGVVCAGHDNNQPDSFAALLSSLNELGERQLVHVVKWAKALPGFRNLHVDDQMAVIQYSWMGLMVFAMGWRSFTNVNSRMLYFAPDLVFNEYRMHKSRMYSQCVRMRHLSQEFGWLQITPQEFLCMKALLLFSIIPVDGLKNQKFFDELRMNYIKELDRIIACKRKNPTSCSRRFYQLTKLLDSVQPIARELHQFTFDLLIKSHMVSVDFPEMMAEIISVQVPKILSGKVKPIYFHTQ

As to `C1CCN(CN2CCCCC2)CC1`, the call in assay [1], in assay [2], in assay [3], in assay [4], in assay [5] and in assay [6] was inactive. For the same compound, the Potency result in assay [7], in assay [8], in assay [9], in [10], in assay [11] and in [12] was “inactive” in each case. For the same compound, the Potency result in assay [13] and in assay [14] was “inactive” each time.

As for `C=CC(=O)OCCCCCCCCCC`, the Potency result in assay [15], in assay [16], in assay [8], in [9], in assay [10] and in assay [11] was “inactive” in each case. The Potency result in [13] and in [14] was “inactive” throughout. Besides, the compound was called inactive in assay [1], in assay [2], in [3], in assay [4], in [5] and in [6].

Consider `N#C[C@@H]1CC(F)(F)CN1C(=O)CNC1CC2CCC(C1)N2c1ncccn1` (some centres not stated), for which the Potency entry in assay [15], in assay [7], in [16], in assay [8], in [12] and in assay [13] was “inactive” each time. For the same compound, the Potency entry in assay [19] and in assay [14] was “inactive” in each case. For the same compound, the result in assay [1], in assay [2], in assay [3], in assay [4], in assay [5] and in assay [6] was inactive. Further, the call in assay [17] and in assay [18] was inactive.

As for `CCCCCCCCC(=O)OCC(C)OC(=O)CCCCCCCC` (configuration not stated), the Potency result in assay [15], in assay [7], in assay [8], in assay [9], in assay [10] and in assay [12] was “inactive” in each case. For the same compound, the Potency entry in [13] and in [14] was “inactive” throughout. Moreover, the call in [1], in assay [2], in [3], in [4], in assay [5] and in assay [6] was inactive.

With `COC(=O)Cc1cccc2ccccc12`, the Potency entry in assay [15], in [7], in assay [16], in assay [8], in assay [12] and in assay [13] was “inactive” in each case. The Potency result in [19] is “inactive”. The compound was called inactive in assay [1], in [2], in assay [3], in [4], in assay [5] and in assay [6]. The result in [17] and in [18] was inactive. Also, in assay [10], the Potency was 54.5 µM (active).

Take `CC(C)Oc1ccccc1O`: the Potency entry in [15], in assay [7], in [16], in assay [8], in assay [10] and in assay [11] was “inactive” throughout. The Potency entry in assay [12] and in assay [14] was “inactive” throughout. Moreover, the call in assay [1], in assay [2], in [4], in [5] and in assay [6] was inactive.

`CCOC(C)OCC`: the Potency result in [15], in assay [16], in [8], in assay [9], in assay [10] and in assay [11] was “inactive” in each case. Besides, the Potency result in assay [12], in [13] and in assay [14] was “inactive” throughout. Also, the outcome in [1], in assay [2], in [3], in assay [4], in assay [5] and in [6] was inactive.

As for `O=[N+]([O-])c1cccc(I)c1`, the Potency entry in assay [15], in [16], in assay [8], in assay [9], in [10] and in assay [11] was “inactive” throughout. In addition, the Potency entry in assay [12], in assay [13] and in assay [14] was “inactive” throughout. Besides, the result in assay [1], in assay [2], in assay [3], in assay [4], in [5] and in assay [6] was inactive.

These data come from PubChem BioAssay (Tox21).
